According to the antibiotic and cytotoxicity screens of Wong et al. (2023):
Screen size: about 39,000 compounds; about 3,300 (8.5%) were called active. The sample as a whole holds a higher share of actives than the screen did.

Each compound was assayed on HepG2 (assay: cytotoxicity call (relative viability < 0.9)). Details: 10 µM.
For `C[C@@H]1CN([C@H](C)CO)C(=O)c2cc(NC(=O)NC3CCCCC3)ccc2O[C@@H](C)CCCCO[C@H]1CN(C)Cc1ccc(C(F)(F)F)cc1`, the cytotoxicity call was “inactive”. For `C[C@H]1CN([C@@H](C)CO)C(=O)c2cc(NC(=O)Nc3cccc4ccccc34)ccc2O[C@@H]1CN(C)Cc1ccc(C(F)(F)F)cc1`, the cytotoxicity call was “inactive”. In the case of `COc1ccc(S(=O)(=O)Nc2cccc3c2O[C@@H](CN(C)C(=O)Nc2c(C)noc2C)[C@H](C)CN([C@H](C)CO)C3=O)cc1`, the cytotoxicity call is reported as “inactive”. With `C[C@@H]1CN([C@H](C)CO)C(=O)Cc2cc(NC(=O)Cc3ccccc3)ccc2O[C@@H]1CN(C)S(=O)(=O)c1ccccc1` the cytotoxicity call was “inactive”. In the case of `C[C@@H]1CN([C@H](C)CO)C(=O)c2cc(NC(=O)NC3CCCCC3)ccc2O[C@@H](C)CCCCO[C@@H]1CN(C)C(=O)Nc1ccc(F)cc1`, the cytotoxicity call is reported as “inactive”. In the case of `CN1CCN(C(=O)C[C@H]2CC[C@@H](NC(=O)c3ccc4c(c3)OCO4)[C@H](CO)O2)CC1`, the cytotoxicity call is reported as “inactive”. For `O=C(/C=C/c1ccc(O)c(O)c1)O[C@@H]1C[C@@](O)(C(=O)O)C[C@@H](O)[C@@H]1O`, the cytotoxicity call was “active”. With `O=C(C[C@@H]1CC[C@H](NS(=O)(=O)c2ccc(F)cc2)[C@H](CO)O1)N1CCC(Cc2ccccc2)CC1` the cytotoxicity call was “inactive”. `COc1ccc2c3c([nH]c2c1)[C@H](CO)N(Cc1cc(ccc1F)F)C[C@]13CCN(CC1)C(=O)CN(C)C` was tested, and the cytotoxicity call was “inactive”. With `C[C@@H]1CN([C@@H](C)CO)C(=O)c2cc(NS(=O)(=O)c3ccccc3)ccc2O[C@@H](C)CCCCO[C@@H]1CN(C)C(=O)Nc1ccc(C(F)(F)F)cc1` the cytotoxicity call was “inactive”. With `CC(C)NC(=O)N(C)C[C@H]1Oc2ccc(NC(=O)Cc3ccccc3)cc2CC(=O)N([C@@H](C)CO)C[C@H]1C` the cytotoxicity call was “inactive”. With `COc1ccc(S(=O)(=O)Nc2ccc3c(c2)C(=O)N([C@@H](C)CO)C[C@H](C)[C@@H](CN(C)Cc2ccc(C(F)(F)F)cc2)OCCCC[C@@H](C)O3)cc1` the cytotoxicity call was “active”. For `CC(C)N1C[C@H](C)[C@@H](CN(C)Cc2cccc(Cl)c2)Oc2c(NC(=O)c3ccncc3)cccc2C1=O`, the cytotoxicity call was “inactive”. For `C[C@@H]1CN([C@H](C)CO)C(=O)c2cc(NS(=O)(=O)c3ccccc3)ccc2O[C@@H]1CN(C)Cc1ccc(Cl)c(Cl)c1`, the cytotoxicity call was “active”. `O=C(C[C@@H]1CC[C@H]2[C@@H](COC[C@@H](O)CN2Cc2cc(F)ccc2F)O1)N[C@@H]1CCN(Cc2ccccc2)C1` was tested, and the cytotoxicity call was “inactive”. In the case of `C[C@@H]1CN([C@H](C)CO)C(=O)Cc2cc(N(C)C)ccc2O[C@@H]1CN(C)S(=O)(=O)c1cn(C)cn1`, the cytotoxicity call is reported as “inactive”. With `C[C@@H]1CN([C@@H](C)CO)C(=O)c2cc(NC(=O)CCC(F)(F)F)ccc2O[C@@H](C)CCCCO[C@@H]1CN(C)C(=O)Nc1cccc2ccccc12` the cytotoxicity call was “inactive”. For `Cc1ccc(S(=O)(=O)Nc2ccc3c(c2)C(=O)N([C@@H](C)CO)C[C@@H](C)[C@H](CN(C)Cc2ccc4c(c2)OCO4)OCCCC[C@@H](C)O3)cc1`, the cytotoxicity call was “inactive”. With `C[C@@H]1CN([C@H](C)CO)C(=O)c2cc(NC(=O)Nc3ccccc3)ccc2O[C@@H](C)CCCCO[C@H]1CN(C)S(=O)(=O)c1ccc(Cl)cc1` the cytotoxicity call was “active”. With `Cc1noc(C)c1S(=O)(=O)Nc1ccc2c(c1)C(=O)N([C@@H](C)CO)C[C@H](C)[C@H](CN(C)C(=O)Nc1ccc3c(c1)OCO3)O2` the cytotoxicity call was “inactive”. For `COC(=O)C1C(O)CCC2CN3CCc4c([nH]c5ccccc45)C3CC21` (stereo unspecified), the cytotoxicity call was “inactive”. `C[C@H]1CN([C@@H](C)CO)C(=O)c2cccc(NC(=O)Nc3ccc(C(F)(F)F)cc3)c2O[C@@H]1CN(C)C(=O)Nc1cccc2ccccc12` was tested, and the cytotoxicity call was “active”. With `C[C@H](CO)N1C[C@H](C)[C@@H](CN(C)Cc2ccc(C(F)(F)F)cc2)Oc2ccc(NC(=O)CCC(F)(F)F)cc2CC1=O` the cytotoxicity call was “inactive”. With `C[C@H](CO)N1C[C@H](C)[C@@H](CN(C)Cc2ccc(C(=O)Nc3ccccc3N)cc2)Oc2ccc(NC(=O)Nc3ccc(C(F)(F)F)cc3)cc2C1=O` the cytotoxicity call was “inactive”. With `Cc1noc(C)c1NC(=O)Nc1ccc2c(c1)C(=O)N([C@H](C)CO)C[C@@H](C)[C@@H](CN(C)Cc1ccc(C(F)(F)F)cc1)OCCCC[C@@H](C)O2` the cytotoxicity call was “inactive”. With `C[C@@H]1CCCCO[C@@H](CN(C)S(=O)(=O)c2ccc(Cl)cc2)[C@H](C)CN([C@H](C)CO)C(=O)c2cc(NC(=O)NC3CCCCC3)ccc2O1` the cytotoxicity call was “active”. In the case of `CC(C)/C=C1\CC/C(=C\c2ccc(C(F)(F)F)cc2)C1=O`, the cytotoxicity call is reported as “active”. In the case of `C[C@@H]1CN([C@H](C)CO)C(=O)c2cc(NC(=O)Cn3cnnn3)ccc2O[C@H]1CN(C)C(=O)NC1CCCCC1`, the cytotoxicity call is reported as “inactive”. In the case of `C[C@@H]1CN([C@H](C)CO)C(=O)c2cc(NC(=O)Cc3cn(C)c4ccccc34)ccc2O[C@@H]1CN(C)Cc1ccc(-c2ccccc2)cc1`, the cytotoxicity call is reported as “inactive”. `COc1ccc(NC(=O)N(C)C[C@@H]2OCCCC[C@H](C)Oc3ccc(NS(=O)(=O)c4ccc(OC)cc4)cc3C(=O)N([C@H](C)CO)C[C@H]2C)cc1` was tested, and the cytotoxicity call was “inactive”. `C[C@@H]1CCCCO[C@H](CN(C)C(=O)Nc2ccc(C(F)(F)F)cc2)[C@H](C)CN([C@H](C)CO)C(=O)c2cc(NC(=O)Nc3ccc(F)cc3)ccc2O1` was tested, and the cytotoxicity call was “inactive”. `COc1ccccc1CNC(=O)C[C@H]1C[C@@H]2c3cc(NS(=O)(=O)c4ccc(F)cc4)ccc3O[C@@H]2[C@H](CO)O1` was tested, and the cytotoxicity call was “inactive”. With `Cc1ccc(S[C@]2(C(=O)O)CC(=O)N(C3Cc4ccccc4C3)[C@@H]2c2ccc(CO)cc2I)cc1` the cytotoxicity call was “inactive”. `C[C@@H]1CCCCO[C@H](CN(C)C(=O)Nc2cccc3ccccc23)[C@H](C)CN([C@H](C)CO)C(=O)c2cc(NC(=O)Cc3ccccc3)ccc2O1` was tested, and the cytotoxicity call was “active”. `COc1ccc(NC(=O)N(C)C[C@H]2OCCCC[C@@H](C)Oc3ccc(NS(=O)(=O)c4ccc(F)cc4)cc3C(=O)N([C@@H](C)CO)C[C@@H]2C)cc1` was tested, and the cytotoxicity call was “inactive”. With `[N-]=[N+]=NCCOCCNC(=O)CCCOc1ccc(CS(=O)c2nnc(-c3ccc(F)cc3)o2)nc1` (stereo unspecified) the cytotoxicity call was “active”.
